# Tcruzi prolif: T. cruzi intracellular proliferation inhibitors, primary screen, cell-based, beta-gal Tulahuen parasites, NIH3T3 host, luminescence; inhibition, % at 8.34 µM; 5.9% of 77,000 active; T. cruzi beta-gal in NIH3T3, GalScreen luminescence, 90 h; AID 624255, 2012;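 active = mean inhibition above about 93%, with at least 55% of replicates each passing it, limit read from the data, passing the limit was not always enough; inconclusive = only one of those two conditions holds; inactive = neither condition holds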
# C diff growth: C. difficile growth inhibitors, primary screen, HTS. 0.25% of 86,000 active. Clostridium difficile clinical isolate growth, OD600, 24 h; stronger effect = lower value. growth activity, negative = inhibition, % at 16 µg/mL (by protocol);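 active = mean growth activity at or below -80% and every replicate also at or below -80%; inconclusive = mean at or below -80% but some replicate above -80%; inactive = mean growth activity above -80%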;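 also: 0% = DMSO wells and -100% = levofloxacin 16 µg/mL wells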
# Pf Dd2 growth: P. falciparum Dd2 growth inhibitors, primary screen, SYBR Green fluorescence, single dose replicates | 72 h; stronger effect = lower value | activity change, % at 10 µM | 2.3% of 94,000 active; in the data active = activity change below about -80%; inconclusive = no clear call, values can overlap the other calls
# * marks the source's active call; other numbers are inactive results; ? = inconclusive; nt = no result shown. Compounds with a hit are over-represented: about 6.7% of the library has one in this group of screens.
SMILES,Tcruzi prolif,C diff growth,Pf Dd2 growth
COc1ccccc1C#Cc1ccc([C@H]2[C@@H](CO)N3CCCCN(S(C)(=O)=O)C[C@@H]23)cc1,87.3,-1.3,20.2
C[C@H]1CN([C@@H](C)CO)C(=O)Cc2cc(NS(=O)(=O)c3ccc(Cl)cc3)ccc2O[C@@H]1CN(C)Cc1ccc(C(=O)Nc2ccccc2N)cc1,nt,2.4,-85.2*
COc1ccc2c3c([nH]c2c1)[C@H](CO)N(Cc1ccccc1F)CC31CN(C(=O)C2CCC2)C1,nt,-0.6,-93.3*
CN1C(=O)c2cc(NC(=O)c3ccc(F)cc3)ccc2OC[C@H]2O[C@H](CC(=O)O)CC[C@H]21,-60.7,-4.3,2.1
CN1C(=O)c2cc(NC(=O)Cc3ccccc3)ccc2OC[C@@H]2O[C@@H](CC(=O)NCC3CC3)CC[C@H]21,-2.4,8.1,-0.2
C[C@H](CO)N1C[C@H](C)[C@@H](CN(C)C(=O)Nc2ccccc2)Oc2ccc(NC(=O)Nc3ccc4c(c3)OCO4)cc2CC1=O,6.0,-14.5,6.1
CN(C)C(=O)c1ccc(-c2cccc(-c3nc(C(=O)NC4CCCCC4)cc4c3[C@@H](CCO)N([S@](=O)C(C)(C)C)C4)c2)cc1,72.4,nt,-73.6
CO[C@@H]1CN(C)C(=O)c2cc(NC(=O)NC3CCCC3)ccc2OC[C@@H](C)NC[C@@H]1C,nt,-0.2,39.9
C[C@@H]1CCCCO[C@@H](CN(C)C(=O)C2CCCCC2)[C@H](C)CN([C@H](C)CO)C(=O)c2cc(NC(=O)Nc3ccc4c(c3)OCO4)ccc2O1,106.6*,0.6,0.4
N#C[C@@H]1[C@H](c2ccccc2)[C@@H](CO)N1C(=O)CN1CCOCC1,54.5,-6.8,16.9
COc1ccccc1C#Cc1ccc([C@@H]2[C@@H](CO)N3CCCCN(C(=O)C4CCC4)C[C@H]23)cc1,87.5,12.3,-1.1
C[C@H](CO)N1C[C@H](C)[C@H](CN(C)Cc2ccc(C(=O)Nc3ccccc3N)cc2)Oc2ccc(NS(=O)(=O)c3ccc(F)cc3)cc2CC1=O,79.0,63.8,-81.9*
C[C@@H]1CCCCO[C@@H](CN(C)C(=O)C2CCCCC2)[C@H](C)CN([C@@H](C)CO)C(=O)c2cc(NC(=O)Nc3ccc(F)cc3)ccc2O1,89.6,-9.8,7.4
Cc1cccc(S(=O)(=O)N2CC[C@@H]3[C@H]2c2cc(C#Cc4cccc(F)c4)ccc2N[C@@H]3CO)c1,85.8,61.1,10.7
C[C@@H]1CN([C@H](C)CO)C(=O)c2cc(-c3ccccc3F)cnc2O[C@H]1CN(C)C(=O)C1CCC1,-5.1,-1.0,23.2
CCCN(C)C[C@H]1OCCCC[C@@H](C)Oc2ccc(NS(=O)(=O)c3ccc(OC)cc3)cc2C(=O)N([C@@H](C)CO)C[C@H]1C,36.9,2.4,-87.9*
O=C(O)C[C@H]1C=C[C@@H](NC(=O)CCN2CCCCC2)[C@H](CO)O1,nt,-2.5,-1.1
CCCNC(=O)N1CC2(CCN(S(=O)(=O)c3ccc(OC)cc3)CC2)c2c(n(C)c3cc(OC)ccc23)[C@@H]1CO,nt,2.5,-86.0*
C[C@@H]1CN([C@H](C)CO)C(=O)Cc2cc(NC(=O)Nc3ccc4c(c3)OCO4)ccc2O[C@@H]1CN(C)Cc1ccc2c(c1)OCO2,80.1,6.6,-0.4
CCCNC(=O)N(C)C[C@H]1Oc2cc(C#CC(C)C)ccc2S(=O)(=O)N([C@@H](C)CO)C[C@@H]1C,15.8,-7.6,-12.2
C[C@@H]1CN([C@@H](C)CO)C(=O)Cc2cc(NC(=O)CCCCCC(=O)Nc3ccccc3N)ccc2O[C@H]1CN(C)S(=O)(=O)c1ccc(Cl)cc1,-6.3,nt,-63.5
O=C(N[C@H]1CC[C@H](CCNC(=O)C2CCC2)O[C@H]1CO)c1ccncc1,nt,1.7,26.6
C/C=C/c1ccc2c(c1)[C@H]1[C@H](CCN1C(=O)c1ccc3c(c1)OCO3)[C@H](CO)N2,nt,4.9,-90.3*
C/C=C/c1ccccc1[C@@H]1[C@@H](C#N)N(S(=O)(=O)c2cccc(F)c2)[C@H]1CO,nt,-12.6,-60.5
CO[C@H](CN(C)C(=O)C1CC1)[C@@H](C)CN(C(=O)Nc1ccc(C(F)(F)F)cc1)[C@@H](C)CO,37.3,nt,-0.6
